# Test results reported in PubChem BioAssay (EPA / NIEHS).
# Results filed as inconclusive are left out. Active and inactive are the calls of the source. Rule for the calls: active = hit-call score of the fitted dose curve at least 0.9, where 1 is the maximum; inconclusive = response in the unintended direction; inactive = score below 0.9.
# Molecular target: sheep Cyclooxygenase-1 (Cox1), PTGS1 (gene 443551) (UniProt P05979)
# Experiment: NVS_ENZ_oCOX1: NovaScreen (NVS) Enzymatic Assay for sheep Cyclooxygenase-1 (Cox1) (AID 2283239);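 note: actives reduce cyclooxygenase activity so potencies are for inhibitors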
# Outline: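 Absorbance read-out of cyclooxygenase activity in a cell-free preparation from sheep seminal vesicles, taken 0.66 hour after dosing. Initial testing was in duplicate at 25 uM, and confirmatory testing was run in concentration series.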
# sheep Cyclooxygenase-1 (Cox1), PTGS1 (gene 443551), sequence (P05979 whole entry, looked up): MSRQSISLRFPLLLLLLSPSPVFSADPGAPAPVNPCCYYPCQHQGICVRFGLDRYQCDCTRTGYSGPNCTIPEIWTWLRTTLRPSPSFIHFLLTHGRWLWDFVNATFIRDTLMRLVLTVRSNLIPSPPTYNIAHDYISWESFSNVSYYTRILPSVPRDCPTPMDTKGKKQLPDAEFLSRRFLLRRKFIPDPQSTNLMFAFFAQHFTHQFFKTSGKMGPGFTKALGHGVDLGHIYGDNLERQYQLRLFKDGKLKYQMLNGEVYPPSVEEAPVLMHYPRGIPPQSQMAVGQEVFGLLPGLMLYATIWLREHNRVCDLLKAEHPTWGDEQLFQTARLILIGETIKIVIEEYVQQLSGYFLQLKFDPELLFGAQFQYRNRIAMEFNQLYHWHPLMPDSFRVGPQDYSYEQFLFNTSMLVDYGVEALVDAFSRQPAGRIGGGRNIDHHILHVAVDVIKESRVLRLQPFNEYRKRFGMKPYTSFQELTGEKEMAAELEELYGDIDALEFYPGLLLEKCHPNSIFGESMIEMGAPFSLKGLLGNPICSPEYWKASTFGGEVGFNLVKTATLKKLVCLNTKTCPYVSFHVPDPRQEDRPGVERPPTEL
row,Compound,AC50
1,Cc1ccc(N)c(N)c1,42 µM (active)
2,[Cl-].[Cl-].[Hg+2],2.97 µM (active)
3,C1=Cc2cccc3cccc1c23,15.7 µM (active)
4,Nc1ccc(Cl)cc1N,4.69 µM (active)

# Molecular target: rat Monoamine Oxidase, MAO-B, Peripheral (MAOBP), Maob (gene 25750) (UniProt P19643)
# Sequence (P19643 whole entry, looked up): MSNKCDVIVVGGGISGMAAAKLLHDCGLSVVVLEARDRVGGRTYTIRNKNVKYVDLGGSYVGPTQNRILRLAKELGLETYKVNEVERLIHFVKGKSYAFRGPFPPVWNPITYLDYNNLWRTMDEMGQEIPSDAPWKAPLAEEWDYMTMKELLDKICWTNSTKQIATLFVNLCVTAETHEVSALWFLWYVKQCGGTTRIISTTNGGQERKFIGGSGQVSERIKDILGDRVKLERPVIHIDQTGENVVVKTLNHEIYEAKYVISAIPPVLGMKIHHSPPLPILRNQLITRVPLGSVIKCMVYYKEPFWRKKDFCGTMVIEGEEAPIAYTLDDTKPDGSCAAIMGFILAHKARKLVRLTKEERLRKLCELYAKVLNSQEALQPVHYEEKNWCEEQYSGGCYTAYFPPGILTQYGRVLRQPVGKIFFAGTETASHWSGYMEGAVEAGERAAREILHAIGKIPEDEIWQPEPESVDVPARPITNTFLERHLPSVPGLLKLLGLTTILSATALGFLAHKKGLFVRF
# Experiment: NVS_ENZ_rMAOBP: NovaScreen (NVS) Enzymatic Assay for rat Monoamine Oxidase, MAO-B, Peripheral (MAOBP) (AID 2283242)
Compound,AC50,outcome
[Cl-].[Cl-].[Hg+2],9.04 µM (active),
ClC1=C(Cl)[C@]2(Cl)[C@H]3[C@H]([C@@H]4C=C[C@H]3C4)[C@@]1(Cl)C2(Cl)Cl,,inactive
Clc1ccc(Cl)c(Cl)c1,,inactive
Cn1cc(-c2ccccc2)c(=O)c(-c2cccc(C(F)(F)F)c2)c1,,inactive
CO[C@@H]1[C@H](OC(=O)NC(=O)CCl)CC[C@]2(CO2)[C@H]1[C@@]1(C)O[C@@H]1CC=C(C)C,,inactive
CC(C)COC(=O)c1ccccc1C(=O)OCC(C)C,,inactive
Nc1cc(Cl)cc(C(=O)O)c1Cl,,inactive

# Tested on: rat Monoamine Oxidase, MAO-A, Central (MAOAC), gene 29253
# Experiment: NVS_ENZ_rMAOAC: NovaScreen (NVS) Enzymatic Assay for rat Monoamine Oxidase, MAO-A, Central (MAOAC) (AID 2283243);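 note: potency refers to inhibition seen as signal drop below DMSO baseline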
# Outline: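 Lysate-based radiometric enzyme assay using rat brain tissue; 1.5 h treatment; 25 uM single-point duplicate screen, concentration-response follow-up; loss of signal versus DMSO.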
Compound,AC50,outcome
CCOc1cccc(C2(N3CCN(c4ccccc4)CC3)CCC(C)CC2)c1 (stereo not given),4.53 µM (active),
Nc1ccc(Oc2ccc(N)cc2)cc1,11.3 µM (active),
Nc1ccc([N+](=O)[O-])cc1,36.3 µM (active),
[Cl-].[Cl-].[Hg+2],,inactive
Nc1ccc(Cl)cc1N,,inactive
O=C(N[C@H](c1ccccc1)[C@@H]1CN2CCC1CC2)c1c(Cl)ccc(C(F)(F)F)c1Cl,37.5 µM (active),

# Molecular target: Adenosine receptor A1 (Bos taurus) (UniProt P28190)
# Sequence (P28190 whole entry, looked up): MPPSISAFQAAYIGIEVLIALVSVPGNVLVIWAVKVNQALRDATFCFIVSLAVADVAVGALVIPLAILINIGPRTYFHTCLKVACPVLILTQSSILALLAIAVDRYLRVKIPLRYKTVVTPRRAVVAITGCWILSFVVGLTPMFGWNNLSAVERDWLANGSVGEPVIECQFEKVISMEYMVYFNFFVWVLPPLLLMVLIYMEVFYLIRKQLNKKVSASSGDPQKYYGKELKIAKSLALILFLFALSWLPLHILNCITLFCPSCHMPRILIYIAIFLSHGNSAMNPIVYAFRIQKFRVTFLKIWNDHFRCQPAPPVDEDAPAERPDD
# Experiment: NVS_GPCR_bAdoR_NonSelective: NovaScreen (NVS) G Protein-Coupled Receptor Assay for bovine Adenosine Receptor (AdoR), Non-selective Binding (AID 2283244)
# Outline: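 Cell-free binding with membranes from bovine striatum: radioligand displaced by test chemical, read after 1 h by filtration and scintillation. Single-point 25 uM duplicate primary, 50 uM top concentration in follow-up curves, DMSO baseline.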
Compound,outcome,AC50
CCOc1cccc(C2(N3CCN(c4ccccc4)CC3)CCC(C)CC2)c1 (stereo not given),inactive,
[Cl-].[Cl-].[Hg+2],,19.1 µM (active)
CS(=O)(=O)NC(=O)c1cc(Oc2ccc(C(F)(F)F)cc2Cl)ccc1[N+](=O)[O-],inactive,
Nc1ccc(Cl)cc1N,inactive,

# Tested on: guinea pig Muscarinic, Peripheral (Mperiperal) Receptor, Non-selective Binding, gene 100379235
# Experiment: NVS_GPCR_gMPeripheral_NonSelective: NovaScreen (NVS) G Protein-Coupled Receptor Assay for guinea pig Muscarinic, Peripheral (Mperiperal) Receptor, Non-selective Binding (AID 2283250)
# Procedure: NVS_GPCR_gMPeripheral_NonSelective is a biochemical, single-readout assay that uses extracted gene-proteins from Guinea pig bladder membranes in a tissue-based cell-free assay. Measurements were taken 1 hour after chemical dosing in a 48-well plate.NVS_GPCR_gMPeripheral_NonSelective is one of one assay component(s) measured or calculated from the NVS_GPCR_gMPeripheral_NonSelective assay. It is designed to make measurements of radioligand binding, a form of binding reporter, as detected with scintillation counting signals by Filter-based radiodetection technology.Data from the assay component NVS_GPCR_gMPeripheral_NonSelective was analyzed into 1 assay endpoint. This assay endpoint, NVS_GPCR_gMPeripheral_NonSelective, was analyzed in the positive analysis fitting direction relative to DMSO as the negative control and baseline of activity. Using a type of binding reporter, loss-of-signal activity can be used to understand changes in the binding as they relate to the gene Chrm3. Furthermore, this assay endpoint can be referred to as a primary readout, because the performed assay has only produced 1 assay endpoint. To generalize the intended target to other relatable targets, this assay endpoint is annotated to the gpcr intended target family, where the subfamily is rhodopsin-like receptor.
# Binding assays used specific radioligands (tritiated, iodinated) with non-radioactive competitive displacement ligands in agonist or antagonist protocols (as indicated) and various reference compounds and inhibitors to titrate specific binding to receptors and transporters. Most enzyme assays (CYPs, kinases, phosphatases, proteases, HDACs) used recombinant protein and specific substrates (fluorescence mostly, some colorimetric and radioactive) and inhibitors, followed by a biochemical separation of substrate and product. All assays for the biochemical HTS were initially run in duplicate at a single concentration (10 uM for CYP450 assays and 25 uM for all others). Assay-chemical combinations meeting a pre-defined threshold (e.g., 30% inhibition and other criteria defined below) were then run in singleton concentration-response format with maximum concentration of 20 uM for CYPs and 50 uM for all others. Each assay was run with positive and negative controls, and concurrent controls on every plate. The follow-up (secondary) screen tested active chemical-pairs in concentration series, as well as a few additional assays not tested in the primary screen, some selected negative inactives, and several cases re-run in the concentration series for confirmatory purposes.
Compound,outcome,AC50
O=[N+]([O-])c1ccc(Oc2ccc(Cl)cc2Cl)cc1,inactive,
[Cl-].[Cl-].[Hg+2],,9.07 µM (active)
O=C(N[C@H](c1ccccc1)[C@@H]1CN2CCC1CC2)c1c(Cl)ccc(C(F)(F)F)c1Cl,inactive,
O=C(Oc1ccc(Br)cc1)N1CCN2CCC1CC2,,15 µM (active)

# Molecular target: guinea pig Opioid, Kappa 1 Receptor (OpiateK), OPRK1 (gene 100135587) (UniProt P41144)
# Sequence (P41144 whole entry, looked up): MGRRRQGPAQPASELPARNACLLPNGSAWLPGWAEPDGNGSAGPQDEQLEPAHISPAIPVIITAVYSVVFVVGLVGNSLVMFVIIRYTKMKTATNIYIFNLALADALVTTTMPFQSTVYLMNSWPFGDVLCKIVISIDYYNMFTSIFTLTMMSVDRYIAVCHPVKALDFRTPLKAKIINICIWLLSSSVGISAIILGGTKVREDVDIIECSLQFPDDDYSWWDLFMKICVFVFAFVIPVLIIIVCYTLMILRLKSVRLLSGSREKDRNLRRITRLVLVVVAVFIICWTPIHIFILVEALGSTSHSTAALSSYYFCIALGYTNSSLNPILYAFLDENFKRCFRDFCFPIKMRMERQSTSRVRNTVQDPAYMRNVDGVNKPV
# Experiment: NVS_GPCR_gOpiateK: NovaScreen (NVS) G Protein-Coupled Receptor Assay for guinea pig Opioid, Kappa 1 Receptor (OpiateK) (AID 2283252);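 note: radioligand displacement from kappa opioid receptor in guinea pig cerebellar membranes; active means reduced radioligand binding relative to DMSO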
# Outline: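 Cell-free tissue prep: guinea pig cerebellar membranes, radioligand displacement, 2 h incubation. Readout: filtration plus scintillation counting. Primary single-point 25 uM duplicate; actives retested in concentration series; DMSO negative control.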
Compound,outcome,AC50
CCCCCOC(=O)c1ccccc1C(=O)OCCCCC,inactive,
CCCSC(=O)N(CCC)CCC,inactive,
[Cl-].[Cl-].[Hg+2],,13.5 µM (active)
O=C(N[C@H](c1ccccc1)[C@@H]1CN2CCC1CC2)c1c(Cl)ccc(C(F)(F)F)c1Cl,,0.0235 µM (active)
CC(C)N(Cc1ccccc1)C(=O)C(C)(C)C,,15.7 µM (active)
